Reference: PubChem BioAssay AID504725 (Broad Institute, 2011)
Measured potencies and affinities stand elsewhere. The source made the active and inactive calls. No rule for the calls is given here.

Each compound was assayed against KSHV LANA C-terminal domain (residues 932-1162) binding to LBS DNA (UniProt O40947) (assay: inhibitors of C-LANA binding to LBS DNA, dose response, biochemical, fluorescence polarization, cherry-picked samples (AID 504725)). Conditions: MBP-C-LANA / FAM-LBS DNA fluorescence polarization, percent change from plate compound-well median; series mostly up to 35 µM.

outcome, inactive:
Cc1nnc(NC(=O)CN2C(=O)NC3(CCCC3)C2=O)s1
CCc1ccc(N2CC(C(=O)OCC(=O)N(CC)c3c(N)n(Cc4ccccc4)c(=O)[nH]c3=O)CC2=O)cc1 (configuration not stated)
CCc1noc(C)c1C(=O)NCCc1c[nH]c2ccccc12
CC(=O)N/C(=C/c1ccc(OS(=O)(=O)c2ccc(C)cc2)cc1)C(=O)Nc1ccc(C(=O)O)cc1
COc1ccc(OC2CCN(S(=O)(=O)c3ccc(OC)cc3)CC2)cc1
COc1ccc(/C=N/NC(=O)c2ccc3nc[nH]c3c2)c(OC)c1
Nc1ccc(-c2nc3ccc(C(=O)O)cc3s2)cc1
CNC(=S)Nc1cccc(C(=O)OC)c1
COc1ccc(CCNC(=O)CCCNC(=O)Cn2cnc3sc(C)c(C)c3c2=O)cc1OC
CCN(CC(=O)Nc1ccc(OC)cc1)C(=O)c1cc([N+](=O)[O-])ccc1N1CCOCC1
O=c1cc(-c2ccc(O)c(O)c2)oc2cc(O[C@@H]3O[C@H](CO)[C@@H](O)[C@H](O)[C@H]3O)cc(O)c12
Nc1nc(C(F)(F)F)cc(=O)[nH]1
O=C(CN1C(=O)NC2(CCCC2)C1=O)Nc1ccccc1-c1ccccc1
CN(C)CCCNC(=O)c1ccccc1Oc1ccccc1
Cc1cc(C(F)(F)F)c2c(N)c(C(=O)Nc3cc(C)on3)sc2n1
O=C(O)C(c1ccccc1)N1C(=O)/C(=C\c2ccc(-c3cccc(Cl)c3)o2)SC1=S (configuration not stated)
CCN(c1ccc(C)cc1C)S(=O)(=O)c1nnc(NC(=O)c2ccco2)s1
